Results reported in PubChem BioAssay (NCATS).
Where “and” joins values, the source holds several entries; their conditions need not be identical. Identical values can stand only once. Results filed as inconclusive are left out. Values without a mark were called inactive. Calls of active or inactive are those of the source. The call rests on the fitted dose curve; in most records, active means well fitted inhibition curve with a large enough effect; inconclusive means small, poorly fitted or top-dose-only effect; inactive means flat fitted curve, though single readings scatter.

How the values were obtained:
ECU = test: qHTS profiling for inhibitors of Plasmodium falciparum proliferation (AID 504749); settings: P. falciparum in erythrocytes, SYBR Green DNA, 72 h; series mostly up to 28.7 µM
Method in brief: (§1)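 Infected RBCs, 0.3% parasitemia/2.5% Hct final; cpd 72 h, 37 C, 5% CO2; lysis buffer with saponin/triton/SYBR Green I, o/n RT dark; FI 485/535; norm. to artemisinin (0.29 uM) and DMSO.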

GB4 = test: as above; settings: P. falciparum in erythrocytes, SYBR Green DNA, 72 h; series mostly up to 28.7 µM
Method in brief: as §1

HB3 = test: as above; settings: P. falciparum in erythrocytes, SYBR Green DNA, 72 h; series mostly up to 28.7 µM
Method in brief: as §1

ICS = test: as above; settings: P. falciparum in erythrocytes, SYBR Green DNA, 72 h; series mostly up to 28.7 µM
Method in brief: as §1

N140 = test: as above; settings: P. falciparum in erythrocytes, SYBR Green DNA, 72 h; series mostly up to 28.7 µM
Method in brief: as §1

P93_24 = test: as above; settings: P. falciparum in erythrocytes, SYBR Green DNA, 72 h; series mostly up to 28.7 µM
Method in brief: as §1

P94_40 = test: as above; settings: P. falciparum in erythrocytes, SYBR Green DNA, 72 h; series mostly up to 28.7 µM
Method in brief: as §1

PAD = test: as above; settings: P. falciparum in erythrocytes, SYBR Green DNA, 72 h; series mostly up to 28.7 µM
Method in brief: as §1

TAB113 = test: as above; settings: P. falciparum in erythrocytes, SYBR Green DNA, 72 h; series mostly up to 28.7 µM
Method in brief: as §1

TAB165 = test: as above; settings: P. falciparum in erythrocytes, SYBR Green DNA, 72 h; series mostly up to 28.7 µM
Method in brief: as §1

W2 = test: as above; settings: P. falciparum in erythrocytes, SYBR Green DNA, 72 h; series mostly up to 28.7 µM
Method in brief: as §1

CRL-7250 = normal cell line; test: Cytotoxic Profiling of Annotated Libraries Using Quantitative High-Throughput Screening (AID 1296008); settings: Five cell lines viability, CellTiter-Glo ATP luminescence, 48-72 h; max response: hits give low values; on max response: on the % scale 0 is the no-effect control and ±100 the full control effect
Method in brief: (§2)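 Cytotoxicity was measured as CellTiter-Glo ATP luminescence, read after 10 min at room temperature. Compound treatment of the cells lasted 48 or 72 hr at 37 degrees Celsius in a qHTS format.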

HEK293 = test: as above; settings: Five cell lines viability, CellTiter-Glo ATP luminescence, 48-72 h; max response: hits give low values
Method in brief: as §2

FAB9 = test: qHTS profiling for inhibitors of Plasmodium falciparum proliferation (AID 504749); settings: P. falciparum in erythrocytes, SYBR Green DNA, 72 h; series mostly up to 28.7 µM
Method in brief: as §1

JCK = test: as above; settings: P. falciparum in erythrocytes, SYBR Green DNA, 72 h; series mostly up to 28.7 µM
Method in brief: as §1

PC15 = test: as above; settings: P. falciparum in erythrocytes, SYBR Green DNA, 72 h; series mostly up to 28.7 µM
Method in brief: as §1

PC49 = test: as above; settings: P. falciparum in erythrocytes, SYBR Green DNA, 72 h; series mostly up to 28.7 µM
Method in brief: as §1

SC27B = test: as above; settings: P. falciparum in erythrocytes, SYBR Green DNA, 72 h; series mostly up to 28.7 µM
Method in brief: as §1

TAB109 = test: as above; settings: P. falciparum in erythrocytes, SYBR Green DNA, 72 h; series mostly up to 28.7 µM
Method in brief: as §1

PC26 = test: as above; settings: P. falciparum in erythrocytes, SYBR Green DNA, 72 h; series mostly up to 28.7 µM
Method in brief: as §1
Further: nearly all actives have a fitted effect of over 60% in size.
Potency means the concentration at half of the fitted maximal effect.

**Q.** Which results are given for `CN(C)C(=S)SC(=S)N(C)C`?
**A.** Potency (ECU): 1.12 µM (active); Potency (GB4): 13.5 µM (active); Potency (HB3): 5.01 µM (active); Potency (ICS): 5.01 µM (active); Potency (N140): 11.2 µM (active); Potency (P93_24): 8.91 µM (active); Potency (P94_40): 11.2 µM (active); Potency (PAD): 5.01 µM (active); Potency (TAB113): 11.2 µM (active); Potency (TAB165): 11.2 µM (active); Potency (W2): 9.53 µM (active); Potency (CRL-7250): 8.41 µM (active); Potency (HEK293): 5.96 µM (active)

**Q.** What does the source list for `CCOc1ccc2nc3cc(N)ccc3c(N)c2c1`?
**A.** Potency (ECU): 8.91 µM (active); Potency (FAB9): 7.94 µM (active); Potency (HB3): 8.91 µM (active); Potency (ICS): 4.47 µM (active); Potency (JCK): 10 µM (active); Potency (N140): 10 µM (active); Potency (P93_24): 3.55 µM (active); Potency (P94_40): 5.62 µM (active); Potency (PAD): 7.08 µM (active); Potency (PC15): 10 µM (active); Potency (PC49): 7.94 µM (active); Potency (SC27B): 7.94 µM (active); Potency (TAB109): 3.98 µM (active); Potency (TAB113): 4.47 µM (active); Potency (TAB165): 10 µM (active); Potency (W2): 3.38 µM (active); Potency (CRL-7250): 11.9 µM (active)

**Q.** Which results are given for `CN(C)CCOc1ccccc1Cc1ccccc1`?
**A.** Potency (FAB9): inactive; Potency (HB3): inactive; Potency (N140): 4.47 µM (active); Potency (PC49): 2.51 µM (active); Potency (TAB109): 3.16 µM (active); Potency (W2): 0.0536 µM (active); outcome (CRL-7250): inactive; max response (HEK293): -12.7%

**Q.** With `Cc1ccc(C(=O)C(C)CN2CCCCC2)cc1` (stereo not given) as the compound, how does the Potency (FAB9) read?
**A.** inactive

**Q.** And the Potency (GB4)?
**A.** 13.5 µM (active)

**Q.** And the Potency (ICS)?
**A.** 3.98 µM (active)

**Q.** What about the Potency (JCK) of the same compound?
**A.** inactive

**Q.** What about the Potency (PC49) of the same compound?
**A.** inactive

**Q.** And the Potency (SC27B)?
**A.** inactive

**Q.** And the Potency (W2)?
**A.** 6.01 µM (active)

**Q.** And the max response (CRL-7250)?
**A.** -2.76% and -2.03%

**Q.** And the max response (HEK293)?
**A.** 0.201%

**Q.** How did the Potency (ECU) turn out when `CCOC(=O)c1cccc(N)c1` was run?
**A.** inactive

**Q.** What about the Potency (FAB9) of the same compound?
**A.** inactive

**Q.** What about the Potency (HB3) of the same compound?
**A.** inactive

**Q.** What about the Potency (ICS) of the same compound?
**A.** inactive

**Q.** And the Potency (JCK)?
**A.** inactive

**Q.** And the Potency (N140)?
**A.** inactive

**Q.** What about the Potency (P93_24) of the same compound?
**A.** inactive

**Q.** What about the Potency (P94_40) of the same compound?
**A.** inactive

**Q.** What about the Potency (PAD) of the same compound?
**A.** inactive

**Q.** What about the Potency (PC15) of the same compound?
**A.** inactive

**Q.** What about the Potency (PC26) of the same compound?
**A.** 16.9 µM (active)

**Q.** What about the Potency (PC49) of the same compound?
**A.** inactive

**Q.** What about the Potency (SC27B) of the same compound?
**A.** inactive

**Q.** And the Potency (TAB109)?
**A.** inactive

**Q.** What about the Potency (TAB113) of the same compound?
**A.** inactive

**Q.** And the Potency (TAB165)?
**A.** inactive

**Q.** What about the max response (CRL-7250) of the same compound?
**A.** -5.88%

**Q.** And the max response (HEK293)?
**A.** -0.911%
